Assay [1] is described as follows: NCI Yeast Anticancer Drug Screen. Data for the rad50 strain (AID 155).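 Also: 0% = growth of vehicle-only cultures of the same strain.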 The note with it: S. cerevisiae rad50 strain growth inhibition, active compounds read high. The method, boiled down: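 Compounds were tested on a yeast strain with an engineered DNA damage repair alteration; the reported value is growth inhibition normalised to vehicle treatment.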
Assay [2] in a line: NCI Yeast Anticancer Drug Screen. Data for the mec2-1 strain (AID 157). As to conditions: S. cerevisiae mec2-1 strain, active compounds read high. The procedure, abridged: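 Strain: mec2-1 (DNA repair/cell cycle alteration). Compound exposure, then growth measured; inhibition expressed relative to vehicle.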
A short description of assay [3]: NCI Yeast Anticancer Drug Screen. Data for the sgs1 mgt1 strain (AID 161).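 Also: 0% = growth of cultures given vehicle only.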 As to conditions: S. cerevisiae sgs1 mgt1 strain, active compounds read high. The procedure, abridged: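 Mutant yeast exposed to compound; growth scored against vehicle-only wells.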
Assay [4] can be described thus: NCI Yeast Anticancer Drug Screen. Data for the cln2 rad14 strain (AID 165).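 Also: 0% = growth equal to vehicle treated cultures.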 The note with it: S. cerevisiae cln2 rad14 strain, active compounds read high. The procedure, abridged:
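Compounds are applied to the cln2 rad14 yeast strain, and growth is then compared with that of vehicle-treated cultures to give inhibition.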

The nature of assay [5]: NCI Yeast Anticancer Drug Screen. Data for the bub3 strain (AID 167). As to conditions: S. cerevisiae bub3 mutant strain, active compounds read high. The procedure, abridged: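 Growth of a checkpoint-deficient yeast mutant is measured after compound exposure. Values represent inhibition relative to vehicle.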
A short description of assay [6]: NCI Yeast Anticancer Drug Screen. Data for the mlh1 rad18 strain (AID 175). The note with it: S. cerevisiae mlh1 rad18 strain growth inhibition, active compounds read high. The method, boiled down:
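Read-out is yeast growth inhibition, calculated against vehicle-only controls. The compound was applied to a strain engineered with DNA damage repair alterations.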

[7] abbreviates: at 5.0 µM (retest, dose inferred, filed as 0.5).
[8] abbreviates: at 50.0 µM (retest, dose inferred, filed as 5.0).

For 9 molecules, growth inhibition results are on record in PubChem BioAssay (NCI).

The panel holds about 79,000 compounds, 15% with a hit somewhere; the sample as a whole holds those more often. Unmarked numbers belong to inactive results. The source made the active and inactive calls. Rule as the data show it: active = growth inhibition above about 70%; inactive = the rest.

As for `COc1ccc2nc(N/N=C/c3ccccn3)cc(C)c2c1`, the growth inhibition was 10% in assay [1] (setting [7]); 56% in assay [1] (setting [8]); 98.7% (active) in assay [1] (at 50.0 µM); -3% in assay [2] (setting [7]); 62% in assay [2] (setting [8]); 98.1% (active) in assay [2] (at 50.0 µM). Besides, the growth inhibition was 0% in assay [3] (setting [7]); 57% in assay [3] (setting [8]); 99.2% (active) in assay [3] (at 50.0 µM); 3% in assay [4] (setting [7]); 40% in assay [4] (setting [8]); 96.5% (active) in assay [4] (at 50.0 µM). Besides, the growth inhibition is 4% in assay [5] (setting [7]); 58% in assay [5] (setting [8]); 98.3% (active) in assay [5] (at 50.0 µM); 19% in assay [6] (setting [7]); 75% (active) in assay [6] (setting [8]); 99% (active) in assay [6] (at 50.0 µM).
For `CCOc1c(N=Nc2ccc(OC)cc2)c(-c2ccccc2)nn1C(N)=S`, the growth inhibition is 4% in assay [1] (setting [7]); 36% in assay [1] (setting [8]); 12.3% in assay [1] (at 50.0 µM); -2% in assay [2] (setting [7]); 34% in assay [2] (setting [8]); 38% in assay [2] (at 50.0 µM). Besides, the growth inhibition was 10% in assay [3] (setting [7]); 73% (active) in assay [3] (setting [8]); 25.8% in assay [3] (at 50.0 µM); 6% in assay [4] (setting [7]); 9% in assay [4] (setting [8]); 3.1% in assay [4] (at 50.0 µM). Also, the growth inhibition in assay [5] (setting [7]) is 3%; in assay [5] (setting [8]), 71% (active); in assay [5] (at 50.0 µM), 70.2% (active); in assay [6] (setting [7]) it was 0%; in assay [6] (setting [8]), 27%; in assay [6] (at 50.0 µM) it was 23.9%.
Take `CC[C@]1(O)C[C@H]2[C@@H]3CCc4cc(OC)ccc4[C@H]3CC[C@]2(C)[C@H]1O`: the growth inhibition in assay [1] (setting [7]) is -3%; in assay [1] (setting [8]), 98% (active); in assay [1] (at 50.0 µM) it was 46%; in assay [2] (setting [7]) it was -6%; in assay [2] (setting [8]), 98% (active); in assay [2] (at 50.0 µM), 48.5%. Besides, the growth inhibition in assay [3] (setting [7]) was -4%; in assay [3] (setting [8]), 98% (active); in assay [3] (at 50.0 µM), 49.9%; in assay [4] (setting [7]) it was -6%; in assay [4] (setting [8]), 87% (active); in assay [4] (at 50.0 µM) it was 68.9%. For the same molecule, the growth inhibition was 2% in assay [5] (setting [7]); 97% (active) in assay [5] (setting [8]); 49.8% in assay [5] (at 50.0 µM); -4% in assay [6] (setting [7]); 99% (active) in assay [6] (setting [8]); 46.4% in assay [6] (at 50.0 µM).
Turning to `CN(C)CCOc1cc2c(c3ccccc13)-c1ccccc1C2=O`, the growth inhibition in assay [1] (setting [7]) was 93% (active); in assay [1] (setting [8]) it was 99% (active); in assay [1] (at 50.0 µM), 99.7% (active); in assay [2] (setting [7]), 14%; in assay [2] (setting [8]), 99% (active); in assay [2] (at 50.0 µM), 99.3% (active). The growth inhibition in assay [3] (setting [7]) is 20%; in assay [3] (setting [8]), 100% (active); in assay [3] (at 50.0 µM), 99.4% (active); in assay [4] (setting [7]), 12%; in assay [4] (setting [8]) it was 96% (active); in assay [4] (at 50.0 µM), 99% (active). Besides, the growth inhibition in assay [5] (setting [7]) was 6%; in assay [5] (setting [8]), 99% (active); in assay [5] (at 50.0 µM), 99.6% (active); in assay [6] (setting [7]) it was 21%; in assay [6] (setting [8]), 100% (active); in assay [6] (at 50.0 µM), 99.1% (active).
For `C=CC[P+](CC[P+](CC=C)(c1ccccc1)c1ccccc1)(c1ccccc1)c1ccccc1`, the growth inhibition is -2% in assay [1] (setting [7]); -3% in assay [1] (setting [8]); 2.6% in assay [1] (at 50.0 µM); -1% in assay [2] (setting [7]); -4% in assay [2] (setting [8]); -0.25% in assay [2] (at 50.0 µM). Moreover, the growth inhibition in assay [3] (setting [7]) is -2%; in assay [3] (setting [8]) it was 1%; in assay [3] (at 50.0 µM) it was 16.6%; in assay [4] (setting [7]), -5%; in assay [4] (setting [8]), -10%; in assay [4] (at 50.0 µM), -31.6%. The growth inhibition in assay [5] (setting [7]) was -3%; in assay [5] (setting [8]), -3%; in assay [5] (at 50.0 µM), 6.8%; in assay [6] (setting [7]) it was 1%; in assay [6] (setting [8]), -1%; in assay [6] (at 50.0 µM), 52.2%.
For the molecule `CCCCCCCCCCCCCCCC(=O)N1CCOCC1`, the growth inhibition was -4% in assay [1] (setting [7]); 94% (active) in assay [1] (setting [8]); 31.4% in assay [1] (at 50.0 µM); -5% in assay [2] (setting [7]); 97% (active) in assay [2] (setting [8]); 31.8% in assay [2] (at 50.0 µM). For the same molecule, the growth inhibition in assay [3] (setting [7]) is -4%; in assay [3] (setting [8]) it was 98% (active); in assay [3] (at 50.0 µM), -13.7%; in assay [4] (setting [7]) it was 1%; in assay [4] (setting [8]), 62%; in assay [4] (at 50.0 µM), -64.8%. The growth inhibition is -8% in assay [5] (setting [7]); 98% (active) in assay [5] (setting [8]); 21.2% in assay [5] (at 50.0 µM); 17% in assay [6] (setting [7]); 93% (active) in assay [6] (setting [8]); 28.1% in assay [6] (at 50.0 µM).
With `CCN(CC)CCSCCCNc1cc(OC)cc2cccnc12`, the growth inhibition in assay [1] (setting [7]) was -1%; in assay [1] (setting [8]), 24%; in assay [1] (at 50.0 µM) it was 67.5%; in assay [2] (setting [7]), 6%; in assay [2] (setting [8]), 29%; in assay [2] (at 50.0 µM), 59.6%. In addition, the growth inhibition in assay [3] (setting [7]) is 13%; in assay [3] (setting [8]), 54%; in assay [3] (at 50.0 µM), 71% (active); in assay [4] (setting [7]) it was 8%; in assay [4] (setting [8]), 32%; in assay [4] (at 50.0 µM) it was 78% (active). Moreover, the growth inhibition in assay [5] (setting [7]) was 10%; in assay [5] (setting [8]) it was 54%; in assay [5] (at 50.0 µM) it was 54%; in assay [6] (setting [7]) it was 7%; in assay [6] (setting [8]) it was 28%; in assay [6] (at 50.0 µM), 65.3%.
As to `Cc1ccc(C(=O)CC(N)C(=O)O)cc1` (configuration not stated), the growth inhibition was -2% in assay [1] (setting [7]); 0% in assay [1] (setting [8]); 12.2% in assay [1] (at 50.0 µM); 3% in assay [2] (setting [7]); -2% in assay [2] (setting [8]); -3% in assay [2] (at 50.0 µM). Moreover, the growth inhibition in assay [3] (setting [7]) was -1%; in assay [3] (setting [8]), -1%; in assay [3] (at 50.0 µM), -3.05%; in assay [4] (setting [7]) it was 2%; in assay [4] (setting [8]), 1%; in assay [4] (at 50.0 µM) it was 89% (active). Also, the growth inhibition in assay [5] (setting [7]) is 2%; in assay [5] (setting [8]) it was -2%; in assay [5] (at 50.0 µM), -2.25%; in assay [6] (setting [7]), -1%; in assay [6] (setting [8]), 3%; in assay [6] (at 50.0 µM), 8.95%.
Consider `C/C(=N\NC(=O)c1ccc([N+](=O)[O-])cc1)c1ccccc1`, for which the growth inhibition in assay [1] (setting [7]) was 8%; in assay [1] (setting [8]), -5%; in assay [1] (at 50.0 µM), -2.65%; in assay [2] (setting [7]), -19%; in assay [2] (setting [8]), -1%; in assay [2] (at 50.0 µM) it was -5.45%. Moreover, the growth inhibition is 6% in assay [3] (setting [7]); -6% in assay [3] (setting [8]); 10.3% in assay [3] (at 50.0 µM); 2% in assay [4] (setting [7]); 11% in assay [4] (setting [8]); -7.95% in assay [4] (at 50.0 µM). Besides, the growth inhibition in assay [5] (setting [7]) was 9%; in assay [5] (setting [8]) it was 14%; in assay [5] (at 50.0 µM) it was 38.8%; in assay [6] (setting [7]) it was 15%; in assay [6] (setting [8]) it was 26%; in assay [6] (at 50.0 µM), -7.2%.
